This is an account of results in PubChem BioAssay AID651718 (The Scripps Research Institute Molecular Screening Center, 2012).

About 2,700 (0.75%) of roughly 360,000 compounds were called active. The sample as a whole holds a higher share of actives than the screen did. A number with no mark means an inactive call. No stated cut-off is given here; in the data, active means inhibition above about 4.5%; inactive means the rest.

The subject of the assay is Methionine sulfoxide reductase A (Bos taurus). The assay is described as follows: inhibition of methionine sulfoxide reductase A – biochemical, absorbance, bovine, HTS, primary screen (AID 651718).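 Further: 0% = vehicle wells with enzyme and 100% = reference inhibitor wells.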 As to conditions: purified bovine MsrA, absorbance read-out; at 15.5 µM; stronger effect = higher value.
What is called inhibition is the change of the read-out against control, counted positive when it falls. Regarding `COc1ccc(/C=C2\SC(=N)N(c3ccc(F)cc3)C2=O)cc1`, the inhibition was -0.72%.
In the case of `O=c1[nH]c(-c2ccccc2)cn1C1CCN(Cc2ccc(-c3nc4ccc(F)cc4nc3-c3ccccc3)cc2)CC1`, the inhibition was 1.06%.
For the molecule `COc1cccc(CNC(=O)[C@H]2CCCN2C(=O)[C@H]2CCCN2C(=O)c2ccc(F)cc2)c1`, the inhibition was -0.32%.
`CCOC(OCC)c1ccc(/C=C\c2nccc(N)n2)cc1`: the inhibition was 4.82% (active).
Take `CC(C)CC(CCc1ccccc1)OS(N)(=O)=O` (stereo not drawn): the inhibition is 0.27%.
With `COC(=O)[C@]12C[C@H](CC(=O)NCc3ccc(OC)c(OC)c3)C(=O)N(Cc3ccccc3)C1=C[C@H](C(C)C)O[C@@H]2C1CC1`, the inhibition was 0.87%.
On to `Cc1noc(C)c1COc1ccc2ccc(=O)oc2c1`, for which the inhibition was 1.22%.
As for `Cc1ccccc1C(=O)N[C@H](C(=O)N1CCC[C@H]1C(=O)NCc1ccccc1)C(C)C`, the figure is 0.08%; as for `CN(c1ccccc1)S(=O)(=O)c1ccc2[nH]c(=O)[nH]c2c1`, 14.1% (active).
As for `CC(/C=N/NC(=O)c1cc(-c2ccc3ccccc3c2)n[nH]1)=C\c1ccco1`, the figure is 2.77%.
Take `Cc1ccc(OCCCC(=O)Nc2ccc(S(=O)(=O)Nc3cc(C)nc(C)n3)cc2)cc1`: the inhibition was 0.56%.
Take `COC(=O)C1=C(C)N(Cc2cccc(C(F)(F)F)c2)C(=NCc2cccc(C(F)(F)F)c2)NC1c1ccccc1C(F)(F)F` (stereo not drawn): the inhibition is -1.33%.
For the molecule `COc1cccc(NC(=O)N(C)C[C@@H]2OCc3cn(nn3)CCCC(=O)N([C@@H](C)CO)C[C@H]2C)c1`, the inhibition was 0.43%.
`O=C(NCc1ccccc1)[C@H]1CCCN1C(=O)[C@H]1CCCN1C(=O)N1CCOCC1`: the inhibition is -0.41%.
Take `O=C1/C(=C\Nc2ccccc2)CCN1c1ncccn1`: the inhibition was 5.03% (active).
Take `CNC(=S)N/N=C/c1ccc(N2CCOCC2)s1`: the inhibition is 3.27%.
For the molecule `CCOc1ccc(/C=N\NC(=O)c2c(C)nc3cc(C)ccn23)cc1`, the inhibition was 3.14%.
Consider `CC1=NNC(=O)C1CCC(=O)N/N=C\c1ccc(Cl)c(Cl)c1` (stereo not drawn), for which the inhibition was 0.26%.
With `O=C(NNC(=S)NC(=O)c1cn(-c2ccccc2)nc1-c1ccccc1)c1ccncc1`, the inhibition is 2.54%.
On to `COc1ccc(/C=C2/CCCc3ccccc3C2=O)cc1`, for which the inhibition is 0.69%.
For `O=C(CNC(=O)C(c1ccccc1)c1ccccc1)N/N=C\c1ccc2c(c1)OCO2`, the inhibition is 1.12%.
Consider `COc1ccc(S(=O)(=O)NC(C)c2ccccc2)cc1C(=O)N1CCCCC1` (stereo not drawn), for which the inhibition is 0.8%.
As for `COc1ccc2[nH]c(C(=O)N/N=C/c3cc(OC)c(OC)c(OC)c3)cc2c1`, the figure is 6.03% (active).
For `CN(C)c1ccc(/C=N/NC(=O)c2ccc(Cn3cc(Br)cn3)o2)cc1`, the inhibition was 4.19%.
As to `CC(=O)Nc1ccc2nc(NC(=O)CS(=O)(=O)c3ccc(F)cc3)sc2c1`, the inhibition was 1.73%.
For the molecule `CC(/C=N/NC(=O)c1ccncc1)=C\c1ccco1`, the inhibition is 4.8% (active).
For the molecule `Cc1[nH]c2ccccc2c1/C=N/NC(=O)CNC(=O)c1ccc2c(c1)OCO2`, the inhibition was 2.56%.
For the molecule `O=C(N/N=C/c1cccc(OC(=O)c2ccc([N+](=O)[O-])cc2)c1)c1cccnc1`, the inhibition was -0.13%.
The figure for `COc1ccc(C2=NS(=O)(=O)N(C)C(C(=O)N(C)Cc3ccccc3)=C2)cc1` is 3.53%.
As for `O=C(CNC(=O)C1COc2ccccc2O1)N/N=C/c1cc(Br)c(O)c(Br)c1` (stereo not drawn), the inhibition was 4.96% (active).
As to `N#Cc1ccc(S(=O)(=O)NCC(=O)OCC(=O)NCCc2ccccc2)cc1`, the inhibition was 0.77%.
Regarding `Cc1nnsc1C(=O)N/N=C/c1cccc(C(F)(F)F)c1`, the inhibition is -1.17%.
Regarding `Cc1cc(Cl)ccc1OCc1nc(-c2ccncc2)no1`, the inhibition was 0.44%.
The figure for `COc1cccc(-c2nn(C)c3sc(C(=O)N4CCN(c5ccccc5)CC4)cc23)c1` is 4.59% (active); for `COc1ccc(CCNC(=O)c2ccccc2-c2ccccc2C(=O)O)cc1OC` it is -1.11%.
The figure for `CC1CCCCN1S(=O)(=O)c1ccc(S(=O)(=O)N(CC(=O)Nc2ccccc2)Cc2cccs2)cc1` (stereo not drawn) is -0.63%; for `CSc1ccc(/C=C/C(=O)NC23CC4CC(CC(C4)C2)C3)cc1` it is 3.33%.
The figure for `O=C(Cc1ccccc1)Nc1ccc(NC(=O)c2cccnc2)cc1` is -0.64%; for `CCOc1cc(/C=N/NC(=O)c2ccncc2)cc(Br)c1O` it is 2.43%.
Turning to `O=C(NCCc1nnc2ccc(SCC(=O)N3CCOCC3)nn12)c1ccccc1`, the inhibition is -0.18%.
As to `CCOc1ccc2ccccc2c1/C=N/NC(=O)c1c(C)cc(C)[nH]c1=O`, the inhibition is 2.01%.
The figure for `Cc1ccc(-c2ccc(/C=C(\C#N)C(N)=S)o2)c([N+](=O)[O-])c1` is 10.9% (active); for `Cc1ccc(NNC(=O)c2cccs2)cc1Cl` it is -0.8%; for `COC(=O)c1cc2c(c3c4ccccc4n(S(=O)(=O)c4cccc(C)c4)c13)C(=O)N(Cc1ccccc1)C2` it is 0.16%.
For `COc1ccc(/C=C(/NC(=O)c2ccccc2)C(=O)Nc2cccc(C(=O)O)c2)cc1`, the inhibition was 1.96%.
`CC(Nc1ccc([N+](=O)[O-])cc1[N+](=O)[O-])c1ccccc1` (stereo not drawn): the inhibition was 35.6% (active).
For `Cc1[nH]c2ccccc2c1CC(=O)Nc1ccc(Nc2cccnc2)c(-c2cccc(Cl)c2)c1`, the inhibition is 0.91%.
For `Cc1cccc(C)c1NC(=O)C(Cl)C(=O)c1ccccc1` (stereo not drawn), the inhibition was -0.19%.
As for `COC(=O)C1=C(C)NC(=S)NC1c1ccc(OC)cc1` (stereo not drawn), the figure is 0.87%.
In the case of `COC(=O)[C@H](CC(C)C)NS(=O)(=O)c1c(F)cccc1F`, the inhibition is 1.4%.
As for `COc1cccc(C2=CC(=O)C[C@H](c3ccc(F)cc3)C2)c1OC`, the figure is 6.7% (active).
Regarding `CCCCCCCCN1C(=O)[C@@H](CC(=O)N2CCN(C(=O)OCC)CC2)C[C@@]2(C(=O)OC)C1=C[C@H](C1CCCC1)O[C@@H]2C`, the inhibition was 0.48%.
Regarding `Cc1ccc(Nc2ccc(C(N)=O)cc2[N+](=O)[O-])cc1`, the inhibition is 11.1% (active).
Regarding `Cc1cc(=O)oc2c3c(cc(OCC(=O)NCc4ccccn4)c12)OC(C)(C)CC3`, the inhibition is 2.4%.
For the molecule `COc1ccc(C)cc1NC(=O)CNCc1cccs1`, the inhibition was 1.1%.
Regarding `O=C(NS(=O)(=O)c1cccs1)[C@H]1O[C@@H](n2ccc(=O)[nH]c2=O)[C@H](O)[C@@H]1O`, the inhibition was -0.74%.
As to `C[C@H]1CN([C@@H](C)CO)C(=O)CCCn2nncc2CO[C@@H]1CN(C)C(=O)Nc1ccc(N2CCN(C)CC2)cc1`, the inhibition is -0.42%.
`CCCc1nc(SCC(=O)N2CCCC2)c2c(=O)n(C)c(=O)n(C)c2n1`: the inhibition is 5.22% (active).
As for `Cc1ccc(S(=O)(=O)c2c(N)n(C)c3nc4ccccc4nc23)cc1`, the inhibition is 4.64% (active).
As for `COc1ccc(CN2CCC(C)(Oc3cccc(F)c3)C2)c2ccccc12` (stereo not drawn), the figure is 0.31%; as for `Cc1cccc(N2CCN(c3ccc(C(N)=O)cc3[N+](=O)[O-])CC2)c1C`, -0.25%; as for `CCOC(=O)/C=C/c1ccccc1O`, 1.24%.
The figure for `CCOC(=O)N1CCN(C(=O)CSc2nc(C)nc3c2c(=O)n(C)c(=O)n3C)CC1` is -1.46%.
As for `CCCCCCCCN1C(=O)[C@@H](CC(=O)NCCCC)C[C@@]2(C(=O)OC)C1=C[C@H](C(C)(C)C)O[C@@H]2C`, the figure is 0.08%; as for `CCCc1ccc(OCc2ccc(C(=O)N/N=C/c3cccc([N+](=O)[O-])c3)o2)c(OC)c1`, 0.9%.
For the molecule `CCOC(=O)Cn1c2c(n(-c3ccc(F)cc3)c1=O)C=C(c1ccccc1)[C@@H](C)C(C(=O)N(C)C1CCCCC1)=C2`, the inhibition was -0.4%.
For the molecule `Oc1oc(-c2ccccc2Br)nc1/C=N/c1ccccn1`, the inhibition is 2.4%.
`C[C@H](CO)N1C[C@H](C)[C@@H](CN(C)C(=O)Nc2ccccc2F)OCc2cn(nn2)CCCC1=O`: the inhibition was -1.47%.
As to `CC(=O)c1ccccc1OCc1ccc(C(=O)c2ccccc2)cc1`, the inhibition is 0.66%.
As for `CCN(CC)c1ccc(/C=N/NC(=O)CNC(=O)c2cccs2)cc1`, the inhibition is 4.8% (active).
As for `COc1ccccc1C(=O)N/C(=C/c1ccc2c(c1)OCO2)C(=O)Nc1cccc(C(=O)O)c1`, the figure is 5.04% (active).
In the case of `COC(=O)N1Cc2ccnnc2CC1c1ccccc1Br` (stereo not drawn), the inhibition is -0.9%.
Turning to `CCC(=O)Nc1c(S(=O)(=O)c2ccccc2)c2nc3ccccc3nc2n1Cc1ccccc1`, the inhibition was 2.69%.
`COc1ccc(C(=O)NNC(=O)c2cnccn2)cc1[N+](=O)[O-]`: the inhibition was 3.54%.
Consider `COC(=O)N/N=C/c1ccc(-c2ccc(Cl)c(Cl)c2)o1`, for which the inhibition is 3.75%.
`COc1ccc(-c2ccccc2C2Cc3nnccc3CN2C(=O)Nc2ccccc2)cc1` (stereo not drawn): the inhibition is 2.13%.
As to `O=C(O)Cn1cnc2c(NCc3ccccc3)ncnc21`, the inhibition is 0.37%.
Take `CNC(=O)/C(=C\C=C\c1ccccc1)NC(=O)c1ccc([N+](=O)[O-])cc1`: the inhibition is 5.69% (active).
Regarding `Cc1cc(C)c2cc(C#N)c(N3CCNCC3)nc2c1`, the inhibition was 0.05%.
`CC(C)CNc1cccc2c1S(=O)(=O)N[C@H](CC(C)C)CO2`: the inhibition was 2.13%.
As for `Cn1nc(C(F)(F)F)c2cc(C(=O)N3CCOCC3)sc21`, the figure is -0.18%; as for `COc1cc2cc(C(=O)N/N=C/c3cccc(OC)c3OC)[nH]c2cc1OC`, 5.39% (active).
Consider `Nc1nnnn1CC(=O)N/N=C/c1ccc(-c2cccc(Cl)c2)o1`, for which the inhibition was 5.41% (active).
As to `CCc1nnc(NC(=O)c2ccco2)s1`, the inhibition was 2.11%.
The figure for `CCN1C(=O)N[C@@H]2C[C@H](C(=O)N3CCCC3)[C@H](C)[C@H](c3ccccc3)C[C@@H]21` is -0.32%; for `COCc1cc(N2CCN(C(=O)OC(C)(C)C)C[C@@H]2C)ccc1N1CCN(Cc2ccccc2)[C@H](C)C1` it is -0.33%; for `O=C(NC(Cc1ccccc1)C(=O)O)/C(=C\c1ccccc1)NC(=O)c1ccco1` (stereo not drawn) it is -0.85%.
On to `Cc1nc2ccccc2n1CC(=O)N/N=C/c1cccs1`, for which the inhibition was 0.96%.
